NS3h inh CB = blocks HCV NS3 helicase binding to DNA; NS3h Cy5-dT15 DNA binding, fluorescence polarization; inhibition, % at 100 µM; 1.6% of 16,000 active; AID 687043;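 active = inhibition above the average over every tested compound plus 3 SD, cut at about 40% in these data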
Cy5 interf NS3h = counter-screen for HCV NS3 helicase inhibitors: fluorescence interference. 6% of 16,000 active. fluorescence interference ratio at 100 µM. AID 720488. Cy5-dT15 DNA with NS3h; actives lie on both sides; signal over control mean, under 1 quenches;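 active = compound fluorescence over control fluorescence at most 0.8, a quencher, or at least a set upper limit, an enhancer; inactive = ratio between 0.8 and the set upper limit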
Of the large screens only hits and unclear results are named; the others gave an inactive call. The list is not random: actives were taken first. Their share in the collection is about 7.6%.

O=c1cc(-c2ccccc2)c2cc(Cl)ccc2[nH]1	none
Cc1cc(OCC(=O)Nc2ccc(F)c([N+](=O)[O-])c2)ccc1Cl	Cy5 interf NS3h 1.2
Cc1c(OCc2ccc(C(=O)O)cc2)ccc2c3c(c(=O)oc12)CCC3	none
O=C1/C(=C/C(Cl)=C/c2ccc([N+](=O)[O-])cc2)SC(=S)N1c1ccc(O)cc1	none
COc1ccc(N(CC(=O)Nc2ccc(I)cc2)S(C)(=O)=O)cc1	none
N#Cc1ccc(C2N(Cc3ccccc3)CCN2Cc2ccccc2)cc1	none
COc1ccc(S(=O)(=O)NC(C)C2C3CC4CC(C3)CC2C4)cc1 (configuration not stated)	none
COCCOC(=O)c1c(C)oc2ccc(OCc3cccc(F)c3)cc12	none
COc1cc(C=C2C(=O)NC(=O)NC2=O)ccc1OCCC(C)C	Cy5 interf NS3h 0.8
Cc1ccccc1NC(=O)C(=O)NCCc1ccccc1	none
Cc1ccc(OCCNc2cc(N3CCN(C)CC3)ccc2[N+](=O)[O-])cc1C	Cy5 interf NS3h 0.61
Cc1ccc(N2C(=O)C(Cl)=C(NCCc3ccccc3)C2=O)c(C)c1	none
COc1ccc(-n2c(Cc3ccccc3)n[nH]c2=S)c(OC)c1	none
O=C1C(=O)N(Cc2ccc(F)cc2)c2ccc(Br)cc21	none
O=C(Nc1cccc(C(F)(F)F)c1)c1ccc(CN2CCc3ccccc3C2)cc1	none
COc1ccc(N(CC(N)=O)S(=O)(=O)c2ccccc2)cc1	none
CCOC(=O)c1ccccc1NC(=O)CN(c1cccc(Br)c1)S(=O)(=O)c1ccccc1	none
Cc1ccc(-c2cc3nc(C)c(Cl)c(=O)n3[nH]2)cc1	Cy5 interf NS3h 0.77
COc1cc(/C=N\Nc2nn[nH]n2)ccc1O	none
O=C(NC(=S)Nc1nc(-c2ccccc2)cs1)c1ccc(Cl)cc1	none
CCOc1ccc(NC(=O)C(=O)Nc2cccc(C(F)(F)F)c2)cc1	none
CCc1ccc(NCCC(=O)c2ccc(Cl)c(Cl)c2)cc1	none
COc1cccc(N2C(=O)C(=O)C(=C(O)c3ccccc3)C2c2cccc([N+](=O)[O-])c2)c1 (configuration not stated)	none
COc1cc(C(=O)NCc2ccc(C)cc2)c([N+](=O)[O-])cc1OC	Cy5 interf NS3h 0.69
O=C(NCc1ccc2c(c1)OCO2)c1ccco1	Cy5 interf NS3h 0.74
O=C(CCN1C(=O)c2ccccc2C1=O)Nc1ccccc1C(=O)N1CCCC1	Cy5 interf NS3h 0.7
O=C(c1nn2c(c1Br)NC(c1cccs1)CC2C(F)(F)F)N1CCCc2ccccc21 (configuration not stated)	Cy5 interf NS3h 0.7
Cc1ccc(C=C2C(=O)N(C)C(=S)N(c3ccccc3)C2=O)s1	Cy5 interf NS3h 1.3
Cc1ccc(N2C(=O)CC(NCc3cccnc3)C2=O)cc1 (configuration not stated)	Cy5 interf NS3h 1.3
O=C(O)c1cnn2c1NC(c1ccc(Br)cc1)CC2C(F)(F)F (configuration not stated)	Cy5 interf NS3h 0.79
COc1cc(-c2cc(C(F)(F)F)n3ncc(C(=O)Nc4cccc5ccccc45)c3n2)cc(OC)c1OC	none
Cn1ccnc1SCC(=O)c1ccc(Br)cc1	Cy5 interf NS3h 0.77
COc1cc(/C=c2\sc3nc4ccccc4n3c2=O)ccc1OCCOc1ccccc1	none
CN(CCOC(=O)C(C)(c1ccccc1)c1ccccc1)C(C)(C)C	Cy5 interf NS3h 0.76
Cc1ccc(-c2nc3ncccc3o2)cc1NC(=O)c1ccc(-c2ccc(F)cc2)o1	none
COc1cc(/C=C2/C(=O)N(c3ccccc3)N=C2C)cc([N+](=O)[O-])c1O	none
CCCC(=O)C1=C(O)C(C(=O)OC)C(C)(C)CC1=Nc1nc2ccccc2[nH]1 (configuration not stated)	none
O=c1oc2cc(OCc3ccc(F)cc3)ccc2cc1-c1nc2ccccc2s1	none
CCOC(=O)c1cccc(NC(=O)c2ccco2)c1	Cy5 interf NS3h 0.68
COc1cccc(/C=N\N2C(=O)c3cccc4cccc(c34)C2=O)c1OC	none
COC(C)(C)c1cc(-c2cccc3ccccc23)nc(N)n1	none
O=c1oc(-c2cccnc2)nc2ccccc12	none
Cc1ccc(-n2nc3ccc(NC(=O)c4ccco4)cc3n2)cc1	Cy5 interf NS3h 0.68
O=C(Nc1ccc(-c2nc3ccccc3s2)cc1)c1cccc(C(F)(F)F)c1	none
COc1ccc(OC)c(N(CC(=O)NCC(C)C)S(C)(=O)=O)c1	none
Cc1ccc(NC(=O)/C(C#N)=C/c2ccc(-c3ccc(Cl)c(C(=O)O)c3)o2)cc1Cl	none
O=C(/C=C\c1ccccc1)Nc1ccc2c3c(cccc13)CC2	Cy5 interf NS3h 0.73
O=C(CSCc1ccc(F)cc1)Nc1ccccc1	none
CC(=O)Nc1ccc(NS(=O)(=O)c2cc(Cl)ccc2Cl)cc1	none
Cc1ccc(C2=C/C(=C/c3ccc(-c4ccc([N+](=O)[O-])cc4)o3)C(=O)O2)cc1	none
O=C1/C(=C/C=C/c2ccccc2)SC(=S)N1c1cccc(C(F)(F)F)c1	Cy5 interf NS3h 0.75
CCOC(=O)C1=C(C)NC(=O)NC1c1ccc(OC)cc1OC (configuration not stated)	none
CCOc1cc(/C=N\n2c(C)nnc2C)ccc1O	none
O=c1[nH]c(=O)n(Cc2ccc(F)cc2)c(O)c1C=C1C=Nc2ccccc21	Cy5 interf NS3h 0.801
Cc1ccc2cc(C3=C/C(=C/c4ccc([N+](=O)[O-])o4)C(=O)O3)ccc2c1	Cy5 interf NS3h 0.77
CC(=O)Nc1ccc(NC(=S)NC(NC(=O)c2ccc(C)cc2)C(Cl)(Cl)Cl)cc1 (configuration not stated)	Cy5 interf NS3h 0.67
CCN1C(=O)/C(=C\c2ccc(-c3ccc(I)cc3)o2)SC1=S	Cy5 interf NS3h 0.72
O=C1NC(=O)C(=Cc2ccc(-c3cc(Cl)c([N+](=O)[O-])cc3Cl)o2)C(=O)N1	Cy5 interf NS3h 0.04
COc1cc(C=O)ccc1OC(=O)c1cc(OC)c(OC)c(OC)c1	Cy5 interf NS3h 0.67
O=C(Nc1ccc(Cl)cc1Cl)c1nn2c(c1Br)NC(c1ccccc1)CC2C(F)(F)F (configuration not stated)	none
CC(C(=O)Nc1ccc(-c2nc3ccccc3s2)c(O)c1)(c1ccccc1)c1ccccc1	none
Oc1c(Cl)cc(Cl)cc1/C=N\N=C/c1cc(Cl)cc(Cl)c1O	none
O=[N+]([O-])c1cccc(S(=O)(=O)NCc2ccc(Cl)cc2)c1	none
CN1C(=O)/C(=C\c2ccsc2)SC1=S	Cy5 interf NS3h 0.692
C=CCN1C(=O)NC(=O)/C(=C\c2ccc(OCc3ccccc3Cl)c(OC)c2)C1=O	Cy5 interf NS3h 1.2
Cc1nc2cc(Nc3nnc(-c4ccc(Cl)cc4)c4ccccc34)ccc2n1C	Cy5 interf NS3h 0.672
CCOc1ccccc1NC(=O)c1ccc(OC)cc1	Cy5 interf NS3h 1.3
Cc1ccc(-c2csc(/C(C#N)=C\c3ccc(C)s3)n2)cc1	none
O=C(N/N=C\c1cc(Cl)ccc1O)/C(=C\c1ccc2c(c1)OCO2)NC(=O)c1ccccc1	none
COc1ccccc1OCC(=O)NC(C)C(=O)O (configuration not stated)	none
CN1CCN(C(=O)c2ccccc2NC(=O)CN2C(=O)c3ccccc3C2=O)CC1	Cy5 interf NS3h 0.77
O=C1N/C(=N/N=C\c2ccccc2)S/C1=C\c1ccccc1	none
COC(=O)c1ccc(-n2c(C)cc(/C=C3\SC(NC(C)=O)=NC3=O)c2C)cc1	none
CN(C)c1cccc(C(=O)NC2CCCCCC2)c1	none
CC(C1CC1)N(Cc1ccccc1)C(=O)c1ccc(F)cc1 (configuration not stated)	Cy5 interf NS3h 0.594
Cn1cnc2cc(Nc3nnc(-c4ccc(Cl)cc4)c4ccccc34)ccc21	Cy5 interf NS3h 0.702
Cc1ccc(C(C)C)c(OCc2nnc(NC(=O)Nc3ccccc3)s2)c1	none
